Experimental data as given in PubChem BioAssay AID651635 (National Center for Advancing Translational Sciences (NCATS), 2012).
Hit rate of the full screen: of about 400,000 compounds, about 1,900 (0.47%) were called active. A call without a number means that no potency is given here. Not shown: some 14% with an inconclusive outcome. Calls come from the whole dose curve; as a rule, active = well fitted cell-killing curve with a large enough effect; inconclusive = small, poorly fitted or top-dose-only effect, or effect the other way; inactive = no such curve, though single readings can be large or run the other way. The full list was thinned out, with actives kept by preference.

test: Viability Counterscreen for Primary qHTS for Inhibitors of ATXN expression; settings: S2 cells (HEK-293 line with an ATXN2-luciferase reporter) viability, CellTiter-Fluor protease fluorescence, 24 h; series mostly up to 56.7 µM; note: nearly all actives have a fitted effect of over 40% in size
Potency is the fitted concentration of half-maximal effect.

SMILES	Potency
COc1ccc2c(c1OC)C(=O)OC2Nc1nc(-c2ccccc2)cs1 (configuration not stated)	20 µM (active)
O=C(OCCN1CCOCC1)c1cccnc1Nc1cccc(C(F)(F)F)c1	inactive
CC1(Cc2cccc(C#N)c2)C(=O)Nc2ccc(-c3cccc(C(F)(F)F)c3)cc21 (configuration not stated)	25.1 µM (active)
Cn1nccc1C(=O)NCC1CCC2(CCN(Cc3c(O)ccc4ccccc34)CC2)O1 (configuration not stated)	inactive
CCc1ccccc1N1CC(c2nc3ccccc3n2CCCCOc2ccccc2)CC1=O (configuration not stated)	inactive
Cc1ccc(/C=N/NC(=O)C2=NNC(c3ccccc3)(c3ccccc3)C2)c(O)c1	inactive
CCc1nc2c(OCc3cccc(OC)c3)cccn2c1N(C)C(=O)C(C)C	inactive
Cc1cccc(CS(=O)(=O)c2ncc(Cl)c(C(=O)Nc3ccc(F)cc3)n2)c1	31.6 µM (active)
COc1ccccc1CCNS(=O)(=O)c1cn(C)nc1C	inactive
O=C(O)c1ccccc1/C=N/Nc1ccc(S(=O)(=O)Nc2ccc(Cl)cc2)cc1[N+](=O)[O-]	inactive
N#Cc1ccc(Oc2cc(C(F)(F)F)nc(-c3ccccn3)n2)cc1	inactive
COc1cc(=O)n2c(c1C(=O)N(C)Cc1nccs1)CCN(Cc1ccc(Cl)cc1)CC2	inactive
Cc1ccc(-c2csc(NC3OC(=O)c4ccccc43)n2)cc1 (configuration not stated)	25.1 µM (active)
OC(c1ccc(F)cc1)c1ncc(-c2cccc(C(F)(F)F)c2)[nH]1 (configuration not stated)	inactive
CO/N=C(\C(=O)N[C@@H]1C(=O)N2C(C(=O)O)=C(C[N+]3(C)CCCC3)CS[C@H]12)c1csc(N)n1	inactive
CCc1ccc2c(c1)NC(=O)C2(C)Cc1ccc(OC(F)(F)F)cc1 (configuration not stated)	20 µM (active)
COc1cc(-c2cccnc2)cc2c1OCCN(C(=O)Cc1csc(C)n1)C2	inactive
O=C1CCN(Cc2ccc(-c3ccccc3)cc2)CCN1Cc1ccccn1	inactive
O=C(NCCOc1ccccc1)c1ccccc1F	inactive
CCOC(=O)N1CCN(S(=O)(=O)c2ccc(OC)cc2)CC1	inactive
COc1ccc(CCCNC(=O)C2Cc3c(-c4cccc(C(N)=O)c4)ccnc3O2)cc1 (configuration not stated)	inactive
COc1ccc(-n2nc3c(N4CCC(C(=O)NCc5ccccc5)CC4)nnc(C)c3c2C)cc1	inactive
COC(=O)c1ccc2nc(-c3ccc(OC)c(OC)c3)c(Cc3ccccc3)n2c1	inactive
COc1ccc(NC(=O)C2Cc3c(-c4ccc(Cl)cc4)ccnc3O2)cc1 (configuration not stated)	inactive
NC(=O)NC(CC(=O)NNC(=O)c1ccccn1)c1ccc(Cl)cc1 (configuration not stated)	inactive
C/C(=N\NC(=O)c1ccccc1F)c1ccccn1	7.94 µM (active)
CCOc1ccc(-c2n[nH]c3c2C(c2ccccc2OC)N(c2ccc(Br)cc2)C3=O)cc1 (configuration not stated)	inactive
